# In ChEMBL document CHEMBL1961873, “Compounds: GSK PKIS; Assays: Nanosyn kinase panel” (2012):
# Assays:
# [1] = tested on: Epidermal growth factor receptor (Homo sapiens), P00533 [L858R,T790M]; settings: at 0.1 µM
# [2] = tested on: Epidermal growth factor receptor (Homo sapiens), P00533 [L858R,T790M]; settings: at 1 µM
# [3] = molecular target: Ephrin type-A receptor 2 (Homo sapiens) (UniProt P29317); settings: at 0.1 µM
# [4] = molecular target: Ephrin type-A receptor 2 (Homo sapiens) (UniProt P29317); settings: at 1 µM
# [5] = molecular target: Ephrin type-A receptor 3 (Homo sapiens) (UniProt P29320); settings: at 0.1 µM
# Ephrin type-A receptor 3 (Homo sapiens), sequence (P29320 whole entry): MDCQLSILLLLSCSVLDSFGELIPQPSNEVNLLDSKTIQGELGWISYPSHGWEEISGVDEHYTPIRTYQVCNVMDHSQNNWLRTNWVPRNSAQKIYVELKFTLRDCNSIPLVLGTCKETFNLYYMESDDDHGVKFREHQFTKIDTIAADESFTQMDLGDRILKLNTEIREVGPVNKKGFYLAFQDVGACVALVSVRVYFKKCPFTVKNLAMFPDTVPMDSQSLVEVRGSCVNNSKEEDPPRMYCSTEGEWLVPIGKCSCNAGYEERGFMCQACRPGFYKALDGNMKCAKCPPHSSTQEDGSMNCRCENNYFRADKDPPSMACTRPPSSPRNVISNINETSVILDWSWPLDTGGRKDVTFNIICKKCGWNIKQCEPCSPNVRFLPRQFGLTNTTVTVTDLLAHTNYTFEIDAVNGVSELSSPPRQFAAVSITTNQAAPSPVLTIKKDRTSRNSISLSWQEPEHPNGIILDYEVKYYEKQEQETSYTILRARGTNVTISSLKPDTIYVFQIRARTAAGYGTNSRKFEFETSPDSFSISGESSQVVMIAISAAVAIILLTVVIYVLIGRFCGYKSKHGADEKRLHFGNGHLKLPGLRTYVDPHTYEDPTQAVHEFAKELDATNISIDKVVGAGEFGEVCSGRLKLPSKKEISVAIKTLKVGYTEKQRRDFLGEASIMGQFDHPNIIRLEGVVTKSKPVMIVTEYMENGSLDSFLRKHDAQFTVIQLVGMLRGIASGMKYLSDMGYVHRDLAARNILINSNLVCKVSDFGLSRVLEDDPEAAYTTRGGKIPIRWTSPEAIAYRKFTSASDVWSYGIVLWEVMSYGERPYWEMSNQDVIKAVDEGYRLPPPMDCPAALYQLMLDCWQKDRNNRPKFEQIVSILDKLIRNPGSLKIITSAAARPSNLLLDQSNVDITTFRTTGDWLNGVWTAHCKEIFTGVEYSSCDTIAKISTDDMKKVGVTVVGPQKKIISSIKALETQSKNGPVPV
# [6] = molecular target: Ephrin type-A receptor 3 (Homo sapiens) (UniProt P29320); settings: at 1 µM
# [7] = molecular target: Ephrin type-A receptor 4 (Homo sapiens) (UniProt P54764); settings: at 0.1 µM
# [8] = molecular target: Ephrin type-A receptor 4 (Homo sapiens) (UniProt P54764); settings: at 1 µM
# [9] = molecular target: Ephrin type-B receptor 2 (Homo sapiens) (UniProt P29323); settings: at 0.1 µM
# [10] = molecular target: Ephrin type-B receptor 2 (Homo sapiens) (UniProt P29323); settings: at 1 µM
# [11] = molecular target: Ephrin type-B receptor 3 (Homo sapiens) (UniProt P54753); settings: at 0.1 µM
# [12] = molecular target: Ephrin type-B receptor 3 (Homo sapiens) (UniProt P54753); settings: at 1 µM
# [13] = molecular target: Ephrin type-B receptor 4 (Homo sapiens) (UniProt P54760); settings: at 0.1 µM
# Ephrin type-B receptor 4 (Homo sapiens), sequence (P54760 whole entry): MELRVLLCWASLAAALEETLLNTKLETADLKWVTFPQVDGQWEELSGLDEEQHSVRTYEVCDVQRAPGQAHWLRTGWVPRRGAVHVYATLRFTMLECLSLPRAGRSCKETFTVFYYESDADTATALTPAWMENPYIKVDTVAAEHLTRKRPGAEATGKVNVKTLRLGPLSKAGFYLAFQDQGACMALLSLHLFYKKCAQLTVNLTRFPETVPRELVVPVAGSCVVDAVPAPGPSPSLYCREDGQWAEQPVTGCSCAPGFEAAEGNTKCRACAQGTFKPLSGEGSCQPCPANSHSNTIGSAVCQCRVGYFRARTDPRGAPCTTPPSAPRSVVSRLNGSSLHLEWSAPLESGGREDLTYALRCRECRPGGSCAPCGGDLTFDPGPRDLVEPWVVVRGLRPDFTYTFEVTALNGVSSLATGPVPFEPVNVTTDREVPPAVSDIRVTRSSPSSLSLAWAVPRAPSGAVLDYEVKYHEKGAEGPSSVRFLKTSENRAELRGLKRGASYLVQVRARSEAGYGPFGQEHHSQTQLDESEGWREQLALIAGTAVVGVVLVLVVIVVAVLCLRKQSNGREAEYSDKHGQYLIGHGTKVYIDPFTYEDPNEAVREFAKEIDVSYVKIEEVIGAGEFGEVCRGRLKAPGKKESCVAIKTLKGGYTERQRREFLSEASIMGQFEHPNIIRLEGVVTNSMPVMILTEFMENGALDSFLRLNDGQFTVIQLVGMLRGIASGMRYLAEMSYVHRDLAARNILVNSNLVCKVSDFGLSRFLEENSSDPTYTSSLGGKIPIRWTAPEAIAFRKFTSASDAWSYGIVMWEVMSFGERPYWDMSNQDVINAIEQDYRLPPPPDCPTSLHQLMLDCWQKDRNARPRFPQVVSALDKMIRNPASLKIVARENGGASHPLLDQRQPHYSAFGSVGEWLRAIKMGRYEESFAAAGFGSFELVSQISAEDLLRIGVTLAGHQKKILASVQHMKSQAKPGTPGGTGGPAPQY
# [14] = molecular target: Ephrin type-B receptor 4 (Homo sapiens) (UniProt P54760); settings: at 1 µM
# [15] = molecular target: Receptor tyrosine-protein kinase erbB-2 (Homo sapiens) (UniProt P04626); settings: at 0.1 µM
# [16] = molecular target: Receptor tyrosine-protein kinase erbB-2 (Homo sapiens) (UniProt P04626); settings: at 1 µM
# [17] = molecular target: Receptor tyrosine-protein kinase erbB-4 (Homo sapiens) (UniProt Q15303); settings: at 0.1 µM
# [18] = molecular target: Receptor tyrosine-protein kinase erbB-4 (Homo sapiens) (UniProt Q15303); settings: at 1 µM
# [19] = molecular target: Tyrosine-protein kinase Fer (Homo sapiens) (UniProt P16591); settings: at 0.1 µM
# [20] = molecular target: Tyrosine-protein kinase Fer (Homo sapiens) (UniProt P16591); settings: at 1 µM
# [21] = molecular target: Tyrosine-protein kinase Fes/Fps (Homo sapiens) (UniProt P07332); settings: at 0.1 µM
# [22] = molecular target: Tyrosine-protein kinase Fes/Fps (Homo sapiens) (UniProt P07332); settings: at 1 µM
# [23] = molecular target: Fibroblast growth factor receptor 1 (Homo sapiens) (UniProt P11362); settings: at 0.1 µM
# Fibroblast growth factor receptor 1 (Homo sapiens), sequence (P11362 22-822 limits assumed): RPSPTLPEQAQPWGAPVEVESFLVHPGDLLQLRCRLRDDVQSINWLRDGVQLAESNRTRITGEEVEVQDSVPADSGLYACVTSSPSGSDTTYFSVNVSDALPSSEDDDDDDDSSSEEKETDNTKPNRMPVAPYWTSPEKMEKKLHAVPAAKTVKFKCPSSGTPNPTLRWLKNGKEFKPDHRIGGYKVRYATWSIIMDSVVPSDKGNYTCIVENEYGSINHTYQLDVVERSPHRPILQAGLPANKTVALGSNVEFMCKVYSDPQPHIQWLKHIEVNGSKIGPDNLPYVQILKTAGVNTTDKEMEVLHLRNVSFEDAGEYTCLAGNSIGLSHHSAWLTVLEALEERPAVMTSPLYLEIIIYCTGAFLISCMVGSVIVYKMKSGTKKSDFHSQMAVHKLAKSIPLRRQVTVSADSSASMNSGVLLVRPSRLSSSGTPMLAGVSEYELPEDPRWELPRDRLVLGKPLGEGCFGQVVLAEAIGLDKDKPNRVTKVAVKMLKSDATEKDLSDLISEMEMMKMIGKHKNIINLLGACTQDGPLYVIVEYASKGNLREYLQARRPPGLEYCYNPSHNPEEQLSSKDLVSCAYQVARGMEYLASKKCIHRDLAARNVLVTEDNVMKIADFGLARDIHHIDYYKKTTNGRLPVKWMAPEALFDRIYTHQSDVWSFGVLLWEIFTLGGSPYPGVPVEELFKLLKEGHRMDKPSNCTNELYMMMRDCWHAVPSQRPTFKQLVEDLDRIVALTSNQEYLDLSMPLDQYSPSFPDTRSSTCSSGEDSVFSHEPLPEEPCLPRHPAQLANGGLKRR
# [24] = molecular target: Fibroblast growth factor receptor 1 (Homo sapiens) (UniProt P11362); settings: at 1 µM
# [25] = molecular target: Fibroblast growth factor receptor 2 (Homo sapiens) (UniProt P21802); settings: at 0.1 µM
# [26] = molecular target: Fibroblast growth factor receptor 2 (Homo sapiens) (UniProt P21802); settings: at 1 µM
# [27] = molecular target: Fibroblast growth factor receptor 3 (Homo sapiens) (UniProt P22607); settings: at 0.1 µM
# [28] = molecular target: Fibroblast growth factor receptor 3 (Homo sapiens) (UniProt P22607); settings: at 1 µM
# [29] = molecular target: Fibroblast growth factor receptor 4 (Homo sapiens) (UniProt P22455); settings: at 0.1 µM
# [30] = molecular target: Fibroblast growth factor receptor 4 (Homo sapiens) (UniProt P22455); settings: at 1 µM
# [31] = molecular target: Tyrosine-protein kinase Fgr (Homo sapiens) (UniProt P09769); settings: at 0.1 µM
# [32] = molecular target: Tyrosine-protein kinase Fgr (Homo sapiens) (UniProt P09769); settings: at 1 µM
# [33] = molecular target: Vascular endothelial growth factor receptor 1 (Homo sapiens) (UniProt P17948); settings: at 0.1 µM
# [34] = molecular target: Vascular endothelial growth factor receptor 1 (Homo sapiens) (UniProt P17948); settings: at 1 µM
# [35] = molecular target: Receptor-type tyrosine-protein kinase FLT3 (Homo sapiens) (UniProt P36888); settings: at 0.1 µM
# [36] = molecular target: Receptor-type tyrosine-protein kinase FLT3 (Homo sapiens) (UniProt P36888); settings: at 1 µM
# [37] = tested on: Receptor-type tyrosine-protein kinase FLT3 (Homo sapiens), P36888 [D835Y]; settings: at 0.1 µM
# [38] = molecular target: Non-receptor tyrosine-protein kinase TYK2 (Homo sapiens) (UniProt P29597); settings: at 1 µM;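 note: values are mean percent inhibition of TYK2 kinase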
# [39] = molecular target: Tyrosine-protein kinase receptor TYRO3 (Homo sapiens) (UniProt Q06418); settings: at 0.1 µM
# [40] = molecular target: Tyrosine-protein kinase receptor TYRO3 (Homo sapiens) (UniProt Q06418); settings: at 1 µM
# [41] = molecular target: Tyrosine-protein kinase Yes (Homo sapiens) (UniProt P07947); settings: at 0.1 µM
# Tyrosine-protein kinase Yes (Homo sapiens), sequence (P07947 2-543 limits assumed): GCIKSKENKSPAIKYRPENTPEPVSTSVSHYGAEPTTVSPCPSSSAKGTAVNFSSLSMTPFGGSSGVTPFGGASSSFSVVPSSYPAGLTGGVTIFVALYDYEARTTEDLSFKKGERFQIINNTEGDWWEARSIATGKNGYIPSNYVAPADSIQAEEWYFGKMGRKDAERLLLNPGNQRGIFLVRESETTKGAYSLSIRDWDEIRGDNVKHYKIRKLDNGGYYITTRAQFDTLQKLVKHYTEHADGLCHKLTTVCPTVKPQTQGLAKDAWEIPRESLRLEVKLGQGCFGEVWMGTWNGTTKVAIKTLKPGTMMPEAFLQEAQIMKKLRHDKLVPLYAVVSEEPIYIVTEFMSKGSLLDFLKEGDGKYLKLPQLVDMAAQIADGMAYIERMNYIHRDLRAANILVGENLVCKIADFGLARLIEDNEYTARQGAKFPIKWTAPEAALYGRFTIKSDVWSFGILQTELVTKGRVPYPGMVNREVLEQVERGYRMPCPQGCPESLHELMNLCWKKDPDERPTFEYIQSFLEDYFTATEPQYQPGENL
# [42] = molecular target: Tyrosine-protein kinase Yes (Homo sapiens) (UniProt P07947); settings: at 1 µM
# [43] = molecular target: Tyrosine-protein kinase ZAP-70 (Homo sapiens) (UniProt P43403); settings: at 0.1 µM
# Tyrosine-protein kinase ZAP-70 (Homo sapiens), sequence (P43403 whole entry): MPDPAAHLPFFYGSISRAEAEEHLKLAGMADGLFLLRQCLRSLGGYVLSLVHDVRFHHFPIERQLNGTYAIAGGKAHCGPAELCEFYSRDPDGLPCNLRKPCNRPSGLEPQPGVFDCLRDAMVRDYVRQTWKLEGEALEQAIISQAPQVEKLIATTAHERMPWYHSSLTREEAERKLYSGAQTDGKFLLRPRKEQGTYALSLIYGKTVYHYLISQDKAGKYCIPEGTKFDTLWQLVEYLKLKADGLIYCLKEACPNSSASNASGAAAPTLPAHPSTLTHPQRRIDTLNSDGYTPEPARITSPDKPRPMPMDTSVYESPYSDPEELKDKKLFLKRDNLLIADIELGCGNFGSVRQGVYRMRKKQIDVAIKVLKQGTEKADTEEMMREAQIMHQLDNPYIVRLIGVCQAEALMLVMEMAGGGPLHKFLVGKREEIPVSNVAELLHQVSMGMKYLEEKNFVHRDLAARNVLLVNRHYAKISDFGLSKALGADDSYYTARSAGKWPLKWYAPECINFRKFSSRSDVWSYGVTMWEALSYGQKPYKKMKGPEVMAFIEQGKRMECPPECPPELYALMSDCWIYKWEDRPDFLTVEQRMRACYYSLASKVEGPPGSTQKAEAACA
# [44] = molecular target: Tyrosine-protein kinase ZAP-70 (Homo sapiens) (UniProt P43403); settings: at 1 µM
# [45] = molecular target: Serine/threonine-protein kinase B-raf (Homo sapiens) (UniProt P15056); settings: at 0.1 µM
# [46] = molecular target: Serine/threonine-protein kinase B-raf (Homo sapiens) (UniProt P15056); settings: at 1 µM
# [47] = tested on: Serine/threonine-protein kinase B-raf (Homo sapiens), P15056 [V600E]; settings: at 0.1 µM
# [48] = tested on: Serine/threonine-protein kinase B-raf (Homo sapiens), P15056 [V600E]; settings: at 1 µM
# [49] = molecular target: RAF proto-oncogene serine/threonine-protein kinase (Homo sapiens) (UniProt P04049); settings: at 0.1 µM
# RAF proto-oncogene serine/threonine-protein kinase (Homo sapiens), sequence (P04049 whole entry): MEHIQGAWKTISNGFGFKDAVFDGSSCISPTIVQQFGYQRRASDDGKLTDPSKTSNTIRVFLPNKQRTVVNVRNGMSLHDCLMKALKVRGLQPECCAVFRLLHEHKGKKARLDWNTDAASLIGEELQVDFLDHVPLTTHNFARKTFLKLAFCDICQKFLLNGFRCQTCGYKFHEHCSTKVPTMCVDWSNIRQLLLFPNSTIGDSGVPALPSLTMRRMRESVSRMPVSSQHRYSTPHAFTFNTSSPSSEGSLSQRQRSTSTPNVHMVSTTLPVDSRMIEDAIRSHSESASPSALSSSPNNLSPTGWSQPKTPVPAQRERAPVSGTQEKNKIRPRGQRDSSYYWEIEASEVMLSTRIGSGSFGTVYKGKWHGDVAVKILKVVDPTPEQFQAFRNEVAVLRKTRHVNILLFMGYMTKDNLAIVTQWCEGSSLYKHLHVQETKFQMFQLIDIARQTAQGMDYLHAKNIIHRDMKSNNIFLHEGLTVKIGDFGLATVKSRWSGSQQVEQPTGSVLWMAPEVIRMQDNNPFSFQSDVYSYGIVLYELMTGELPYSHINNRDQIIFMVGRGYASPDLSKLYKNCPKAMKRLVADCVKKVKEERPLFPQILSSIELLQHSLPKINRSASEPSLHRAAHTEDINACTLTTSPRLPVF
# [50] = molecular target: RAF proto-oncogene serine/threonine-protein kinase (Homo sapiens) (UniProt P04049); settings: at 1 µM
# [51] = molecular target: Interleukin-1 receptor-associated kinase 4 (Homo sapiens) (UniProt Q9NWZ3); settings: at 0.1 µM
# Interleukin-1 receptor-associated kinase 4 (Homo sapiens), sequence (Q9NWZ3 whole entry): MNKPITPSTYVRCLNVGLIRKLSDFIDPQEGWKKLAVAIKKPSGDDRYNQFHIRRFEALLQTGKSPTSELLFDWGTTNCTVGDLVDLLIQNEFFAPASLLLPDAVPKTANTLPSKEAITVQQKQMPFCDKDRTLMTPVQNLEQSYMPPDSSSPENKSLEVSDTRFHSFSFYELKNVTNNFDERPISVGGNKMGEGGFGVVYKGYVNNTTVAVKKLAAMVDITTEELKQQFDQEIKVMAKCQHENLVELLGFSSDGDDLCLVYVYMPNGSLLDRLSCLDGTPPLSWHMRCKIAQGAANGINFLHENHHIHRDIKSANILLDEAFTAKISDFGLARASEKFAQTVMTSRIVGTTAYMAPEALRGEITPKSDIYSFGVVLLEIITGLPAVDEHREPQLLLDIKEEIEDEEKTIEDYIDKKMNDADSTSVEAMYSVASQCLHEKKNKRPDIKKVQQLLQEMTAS
# [52] = molecular target: Interleukin-1 receptor-associated kinase 4 (Homo sapiens) (UniProt Q9NWZ3); settings: at 1 µM
# [53] = molecular target: Leucine-rich repeat serine/threonine-protein kinase 2 (Homo sapiens) (UniProt Q5S007); settings: at 0.1 µM
# [54] = molecular target: Leucine-rich repeat serine/threonine-protein kinase 2 (Homo sapiens) (UniProt Q5S007); settings: at 1 µM
# [55] = tested on: Leucine-rich repeat serine/threonine-protein kinase 2 (Homo sapiens), Q5S007 [G2019S]; settings: at 0.1 µM
# [56] = tested on: Leucine-rich repeat serine/threonine-protein kinase 2 (Homo sapiens), Q5S007 [G2019S]; settings: at 1 µM
smiles,measurement,setting,value
CNC(=O)Oc1cc(C)c(/C=C/c2cncc(C(=O)NC)c2)c(C)c1,inhibition,[1],-1.98%
same,inhibition,[2],-0.11%
same,inhibition,[3],12%
same,inhibition,[4],49.6%
same,inhibition,[5],7.72%
same,inhibition,[6],17.6%
same,inhibition,[7],17.7%
same,inhibition,[8],61.4%
same,inhibition,[9],12.4%
same,inhibition,[10],52.8%
same,inhibition,[11],5.12%
same,inhibition,[12],6.12%
same,inhibition,[13],9.51%
same,inhibition,[14],49.7%
same,inhibition,[15],0.63%
same,inhibition,[16],-1.51%
same,inhibition,[17],7.57%
same,inhibition,[18],13.2%
same,inhibition,[19],0.78%
same,inhibition,[20],3.53%
same,inhibition,[21],5.18%
same,inhibition,[22],7.85%
same,inhibition,[23],3.22%
same,inhibition,[24],0.63%
same,inhibition,[25],0.21%
same,inhibition,[26],10.2%
same,inhibition,[27],2.97%
same,inhibition,[28],2.24%
same,inhibition,[29],-0.84%
same,inhibition,[30],0.6%
same,inhibition,[31],3.83%
same,inhibition,[32],24.6%
same,inhibition,[33],0.98%
same,inhibition,[34],4.03%
same,inhibition,[35],1.57%
same,inhibition,[36],1.37%
same,inhibition,[37],0.68%
same,inhibition,[38],-0.46%
same,inhibition,[39],1.9%
same,inhibition,[40],5.43%
same,inhibition,[41],4.32%
same,inhibition,[42],23.4%
same,inhibition,[43],2%
same,inhibition,[44],-0.7%
same,inhibition,[45],4.75%
same,inhibition,[46],9.98%
same,inhibition,[47],4.23%
same,inhibition,[48],8.52%
same,inhibition,[49],-2.42%
same,inhibition,[50],1.27%
same,inhibition,[51],-1.38%
same,inhibition,[52],1.67%
same,inhibition,[53],7.04%
same,inhibition,[54],10.5%
same,inhibition,[55],5.2%
same,inhibition,[56],18.7%
